This is an account of results in PubChem BioAssay (NCI).

Some test systems named below: RPMI-8226 leukemia; OVCAR-8 ovarian; OVCAR-5 ovarian; OVCAR-4 ovarian; SK-OV-3 ovarian; IGROV1 ovarian; OVCAR-3 ovarian; HS 578T breast; NCI/ADR-RES ovarian.
Experiment in all cases: NCI-60 one-dose screen, 48 h (100 = growth as untreated, 0 = no growth, -100 = all killed)
Common to all, as to conditions: 10 µM unless noted

This is part of a sample that, as a whole, favours compounds with a hit. Of some 83,000 tested, about 20% had one in any assay.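 Step 1: grow cells in 96-well plates. Step 2: add test compound at a single concentration. Step 3: incubate 48 h. Step 4: record percent growth.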 Values without a mark were called inactive. The source made the active and inactive calls. The calls were made as follows: active = growth percent below 10; inactive = the rest.

In the case of `CCCCCCCC/C=C/CCCCCCCC1=NC(C)(C)CN1C(C)(C)CO`, the growth in the test with RPMI-8226 leukemia was -21.7% (active); with OVCAR-8 ovarian, 37.1%; with OVCAR-5 ovarian it was 65.1%; in the test on OVCAR-4 ovarian, 42.5%; with SK-OV-3 ovarian, 70.3%; with IGROV1 ovarian, 1.53% (active). In addition, the growth in the test with OVCAR-3 ovarian is 55.4%; in the test on HS 578T breast, 65.9%; with NCI/ADR-RES ovarian it was 56%.
For `CCCCN(CCCC)c1ccc(C(=N)c2ccc(N(CCCC)CCCC)cc2)cc1`, the growth is -74.3% (active) in the test with RPMI-8226 leukemia; -82.1% (active) in the test with OVCAR-8 ovarian; -82.4% (active) with OVCAR-5 ovarian; -79.3% (active) with OVCAR-4 ovarian; -22.6% (active) in the test with SK-OV-3 ovarian; -53.5% (active) in the test with IGROV1 ovarian. Besides, the growth is -99.2% (active) with OVCAR-3 ovarian, -45% (active) in the test on HS 578T breast and -87.5% (active) with NCI/ADR-RES ovarian.
In the case of `CCC1=CCC[C@@]2(C)CCC[C@@]3(C)CCCC(C)(C)[C@]1([O-])[O+]32`, the growth with RPMI-8226 leukemia is 97.9%; in the test with OVCAR-8 ovarian, 104%; with OVCAR-5 ovarian, 104%; with OVCAR-4 ovarian, 85.1%; in the test on SK-OV-3 ovarian, 107%; in the test with IGROV1 ovarian, 105%. The growth in the test on OVCAR-3 ovarian was 111%; in the test with HS 578T breast it was 92.8%; in the test with NCI/ADR-RES ovarian it was 106%.
As for `C=C1CCC[C@]2(C)CCC[C@H](C)[C@@H](OC(C)=O)[C@@H]3OC(=O)C(=C)[C@@H]3C[C@H]1O2`, the growth was 54.8% in the test on RPMI-8226 leukemia; 61.5% with OVCAR-8 ovarian; 101% in the test with OVCAR-5 ovarian; 61.2% with OVCAR-4 ovarian; 85% in the test with SK-OV-3 ovarian; 81.8% with IGROV1 ovarian. In addition, the growth in the test with OVCAR-3 ovarian was 47.9%; with HS 578T breast, 78%; in the test with NCI/ADR-RES ovarian it was 73.6%.
As for `COc1ccc(S(=O)(=O)n2cc(C(=O)C(=O)Nc3ccncc3)c3ccccc32)cc1F`, the growth in the test with RPMI-8226 leukemia was 48.6%; in the test on OVCAR-8 ovarian, 69%; in the test on OVCAR-5 ovarian, 81.1%; in the test with OVCAR-4 ovarian, 73.4%; in the test with SK-OV-3 ovarian, 85%; in the test with IGROV1 ovarian it was 72%. Also, the growth in the test with OVCAR-3 ovarian was 85.6%; with HS 578T breast, 88.1%; with NCI/ADR-RES ovarian it was 67.2%.
Turning to `C=C(C)[C@@H]1C[C@@H]2Cc3ccc(Cl)c(C)c3N1O2`, the growth in the test with RPMI-8226 leukemia was 78.6%; in the test on OVCAR-8 ovarian, 107%; with OVCAR-5 ovarian it was 79.5%; in the test on OVCAR-4 ovarian it was 91.7%; with SK-OV-3 ovarian, 99.6%; in the test with IGROV1 ovarian, 111%. Further, the figures for the growth with OVCAR-3 ovarian, in the test on HS 578T breast and in the test with NCI/ADR-RES ovarian were 105%, 97% and 94.2%, respectively.
Regarding `COc1cc(-c2nn(-c3cccc(NC(=O)c4ccc(Cl)c(C(F)(F)F)c4)c3)cc2-c2ccncc2)ccc1Cl`, the growth in the test on RPMI-8226 leukemia was 25.4%; in the test on OVCAR-8 ovarian it was 38.9%; with OVCAR-5 ovarian it was 91.3%; in the test on OVCAR-4 ovarian it was 66%; with SK-OV-3 ovarian, 64.3%; with IGROV1 ovarian it was 48.9%. For the same compound, the growth with OVCAR-3 ovarian is 19.5%; in the test on HS 578T breast, 34.7%; in the test with NCI/ADR-RES ovarian it was 13.4%.
Turning to `CCOC(=O)c1cn2c3c(cccc3c1=O)C(=O)/C(=C/c1cccc(Cl)c1Cl)C2`, the growth is 92.4% with RPMI-8226 leukemia; 95.7% in the test on OVCAR-8 ovarian; 102% in the test on OVCAR-5 ovarian; 100% in the test on OVCAR-4 ovarian; 86.1% with SK-OV-3 ovarian; 99.7% with IGROV1 ovarian. For the same compound, the results for the growth in the test with OVCAR-3 ovarian, in the test on HS 578T breast and in the test on NCI/ADR-RES ovarian were 113%, 100% and 101%, respectively.
Take `CC(=O)Oc1csc(N(C(C)=O)c2cccc(C(F)(F)F)c2)n1`: the growth is 75.8% in the test with RPMI-8226 leukemia; 94.1% with OVCAR-8 ovarian; 96.2% in the test with OVCAR-5 ovarian; 89.4% in the test on OVCAR-4 ovarian; 99.6% with SK-OV-3 ovarian; 98.4% in the test with IGROV1 ovarian. Moreover, the figures for the growth in the test on OVCAR-3 ovarian, with HS 578T breast and in the test with NCI/ADR-RES ovarian were 103%, 93% and 104%, respectively.
For the compound `Cc1c(C(=O)/C=C/c2csc3ccccc23)[n+](=O)c2ccccc2n1[O-]`, the growth in the test on RPMI-8226 leukemia was 7.86% (active); with OVCAR-8 ovarian, 21.1%; in the test on OVCAR-5 ovarian, 94.5%; in the test with OVCAR-4 ovarian, 43.5%; in the test with SK-OV-3 ovarian, 76.4%; in the test on IGROV1 ovarian, 16.6%. For the same compound, the growth is -38.8% (active) in the test on OVCAR-3 ovarian, 93.9% with HS 578T breast and 22.5% in the test with NCI/ADR-RES ovarian.
`COc1ccc(C2C=C(c3ccc(OC)c(OC)c3)N=C3SC=C(C)N32)c(Br)c1` (stereo not given): the growth in the test on RPMI-8226 leukemia was 102%; in the test with OVCAR-8 ovarian it was 99.2%; in the test on OVCAR-5 ovarian, 92.8%; with OVCAR-4 ovarian, 99.6%; in the test with SK-OV-3 ovarian, 107%; with IGROV1 ovarian it was 105%. Moreover, the growth was 112% with OVCAR-3 ovarian, 116% in the test with HS 578T breast and 113% in the test with NCI/ADR-RES ovarian.
Consider `COc1ccc(C2C=C(c3ccc(Cl)cc3)N=C3SC=C(C)N32)c(Br)c1` (stereo not given), for which the growth in the test with RPMI-8226 leukemia was 14.9%; in the test on OVCAR-8 ovarian, 18.6%; in the test on OVCAR-5 ovarian, 67%; in the test with OVCAR-4 ovarian, 48.1%; in the test on SK-OV-3 ovarian, 35.3%; with IGROV1 ovarian, 46.1%. Besides, the growth was 10.8% in the test on OVCAR-3 ovarian, 56.3% in the test on HS 578T breast and 33.2% with NCI/ADR-RES ovarian.
For `Nc1cccc(-c2nc3sccn3c2-c2ccnc(NCCCNS(=O)(=O)c3cccc4ccccc34)n2)c1`, the growth in the test on RPMI-8226 leukemia is 8.33% (active); with OVCAR-8 ovarian, 23.5%; in the test on OVCAR-5 ovarian it was 92.1%; in the test with OVCAR-4 ovarian, 24.6%; with SK-OV-3 ovarian, 63.1%; in the test on IGROV1 ovarian it was 36.7%. Moreover, the growth was 37.6% in the test with OVCAR-3 ovarian, 44.7% in the test with HS 578T breast and 38.3% in the test on NCI/ADR-RES ovarian.
For the compound `COc1cc(-c2nn(-c3cccc(NC(=O)Nc4ccc(Cl)c(Cl)c4)c3)cc2-c2ccncc2)ccc1Cl`, the growth in the test with RPMI-8226 leukemia was -11.6% (active); in the test on OVCAR-8 ovarian, -17.2% (active); with OVCAR-5 ovarian, 38%; in the test with OVCAR-4 ovarian, 19.8%; in the test on SK-OV-3 ovarian, 11.8%; with IGROV1 ovarian, 23.9%. In addition, the growth in the test with OVCAR-3 ovarian is -10% (active); in the test with HS 578T breast it was -6.95% (active); in the test on NCI/ADR-RES ovarian it was 0.321% (active).
Regarding `C=C[C@@H]1C[C@H](O)Cc2ccccc2N1`, the growth was 89.9% with RPMI-8226 leukemia; 103% with OVCAR-8 ovarian; 106% with OVCAR-5 ovarian; 113% with OVCAR-4 ovarian; 114% in the test with SK-OV-3 ovarian; 124% in the test with IGROV1 ovarian. For the same compound, the growth is 125% in the test on OVCAR-3 ovarian, 104% in the test with HS 578T breast and 106% with NCI/ADR-RES ovarian.
